The structures appear in SMILES notation. The campaign covered roughly 48,000 compounds. About 13,000 (27%) showed an effect of 50% or more. This is one part of the list.

This experiment has as its system Wolbachia pipientis. The experiment can be described thus: Anti-Wolbachia Cell-Based Screen. It is filed as functional. Details: scale not given: in the data most compounds retested in dose-response had high values. As to conditions: 5 µM.
Consider `CC(=O)Oc1ccnc(C(F)(F)F)c1C(C)=O`, for which the “Percent Effect” value is on record as 6.517%.

For `Cn1ccc(C(=O)N2CCCC2c2ccc3c(c2)OCCO3)cc1=O` (configuration not stated), the “Percent Effect” value is given as 4.386%.

Take `COCCn1ccnc1C1CCCN(C(=O)CSCC2CC2)C1` (configuration not stated): the “Percent Effect” value is -1.205%.

Turning to `O=C(NC1CCCC1)O[C@H]1COCCN(c2nc3ccccc3o2)C1`, the “Percent Effect” value was -4.12%.

Take `CCc1ccc2nc(C)cc(C(=O)NC[C@@H]3CCNC[C@H]3O)c2c1`: the “Percent Effect” value came to -0.4588%.

As to `c1ccc(C(CC2CN(Cc3c[nH]cn3)CCO2)c2ccccc2)cc1` (configuration not stated), the “Percent Effect” value came to 106.4%.

On to `CCc1nnc2sc(-c3cc(C(C)C)n[nH]3)nn12`, for which the “Percent Effect” value was 154.2%.

For `CC(C)C(=O)NS(=O)(=O)c1ccc(C#N)cc1C(F)(F)F`, the “Percent Effect” value was determined as 109%.

Consider `CCc1nc2n(n1)CC(NCc1ccnc(-c3ccccc3)n1)CC2` (configuration not stated), for which the “Percent Effect” value is recorded as 7.748%.

In the case of `Cc1n[nH]cc1CNC(=O)[C@H]1CCCCN1C(=O)OC(C)(C)C`, the “Percent Effect” value is given as -12.93%.

In the case of `NC(=O)c1csc(N2C[C@@H](CN3CCOCC3)[C@@H](CO)C2)n1`, the “Percent Effect” value amounted to 103.5%.

With `O=C1NCC2(CCN(C(=O)c3ccc4c(c3)CCCO4)CC2)O1`, the “Percent Effect” value was 9.067%.

Consider `CCSc1ccc(NC(=O)N2CCCC2c2ccncc2)cn1` (configuration not stated), for which the “Percent Effect” value is -0.7424%.

Turning to `Cc1c(C2CCCN(C(=O)C3CC3)C2)n2c(nc1=O)CCC2.Cl` (configuration not stated), the “Percent Effect” value is recorded as 11.8%.

Consider `C1CN(c2nc(C3CC3)ns2)CCS1`, for which the “Percent Effect” value is 2.674%.

Take `CC(C)CN(C)Cc1c[nH]nc1-c1ccc(F)cc1F`: the “Percent Effect” value was -3.52%.

As to `CCCn1cc(Cl)c(C(=O)N2C[C@H]3C[C@H](OC)C[C@H]3C2)n1`, the “Percent Effect” value amounted to 128.4%.

Take `O=C(NCc1cccc2cccnc12)N1CCC(n2cncn2)CC1`: the “Percent Effect” value is -5.707%.

Turning to `CN(C)C(=O)CCNC(=O)c1cnc(-c2ccccc2)nc1`, the “Percent Effect” value is reported as -4.598%.

Take `CC(NC(=O)N1CCN(c2cccs2)CC1)c1ccncc1` (configuration not stated): the “Percent Effect” value is on record as -4.876%.

Turning to `CNC(=O)N1CCC2(CC1)c1ncc(-c3cccc(F)c3)n1CCN2C.O=C(O)C(F)(F)F`, the “Percent Effect” value worked out at 101.8%.

Regarding `CC1(C)CN(C(=O)c2cnc(CN3CCCC3)s2)CC[C@]1(C)O`, the “Percent Effect” value is recorded as -20.27%.

Take `CO[C@H]1CN(C)S(=O)(=O)[C@@]12CCN(Cc1ccccc1)C2`: the “Percent Effect” value was 109.7%.

Regarding `O=C(NCCOc1ccc2c(c1)OCO2)N1CCCC(CO)C1` (configuration not stated), the “Percent Effect” value is on record as 85.49%.

With `Cc1nc(N2CCN(C(=O)c3ccsc3)CC2)c2cnn(C)c2n1`, the “Percent Effect” value turned out to be 2.047%.

On to `Cc1nc(CN2CCC3(CCCN(Cc4ccoc4)C3)C2=O)cs1.O=C(O)C(F)(F)F.O=C(O)C(F)(F)F` (configuration not stated), for which the “Percent Effect” value amounted to 117.4%.

For the molecule `CC(=O)c1sc2nc3c(c(C(F)(F)F)c2c1N)CN(C(C)=O)CC3`, the “Percent Effect” value is -4.263%.

For `CN1CCCC1CNC(=O)CCCOCc1ccccc1` (configuration not stated), the “Percent Effect” value was -8.407%.

Consider `Cc1cc(C)nc(N2CCCC(Cn3cc(CN(C)C)nn3)C2)n1` (configuration not stated), for which the “Percent Effect” value is on record as 5.215%.

For the molecule `CN1CCN([C@@H]2CN(C(=O)c3ccsc3)[C@@H]3CCCO[C@H]23)CC1`, the “Percent Effect” value is reported as -4.041%.

Regarding `CCSc1ccc(C(=O)N2CCCCC2C(=O)NC(C)(C)C)cn1` (configuration not stated), the “Percent Effect” value was determined as 116.3%.

Turning to `Cc1nc(-c2ccc(Cl)cc2)n(CC(=O)NC(C)C)c(=O)c1CCO`, the “Percent Effect” value was 129.7%.

For the molecule `CC(C)CC(CCO)CNC(=O)N1CC(C)(C)C1(C)C` (configuration not stated), the “Percent Effect” value is reported as -21.83%.

On to `O=C(c1cc(C2CC2)on1)N1CCC(Oc2ncccc2Br)CC1`, for which the “Percent Effect” value is 12.65%.

Turning to `CCn1nc(C)cc1C(=O)N1C[C@@H]2C[C@@H](c3nnc(C)[nH]3)O[C@@H]2C1`, the “Percent Effect” value came to 102%.

Turning to `Cc1n[nH]cc1CNC1CCN(c2cccc(C(F)(F)F)c2)CC1`, the “Percent Effect” value amounted to -2.63%.

Regarding `CCOCc1cnc2n1CCN(Cc1cccs1)C2C.O=C(O)C(F)(F)F` (configuration not stated), the “Percent Effect” value is listed as 10.91%.

For the molecule `Cc1n[nH]cc1CNC(C(=O)N1CCOCC1)c1ccccc1` (configuration not stated), the “Percent Effect” value is given as 6.045%.

With `CCc1nnc(CN(C)Cc2nc(-c3ccccc3Cl)oc2C)o1`, the “Percent Effect” value is -2.214%.

Consider `Cc1cccc(C(=O)NC2CCN(c3cnn(C)c3)C2=O)n1` (configuration not stated), for which the “Percent Effect” value came to -1.568%.

In the case of `c1ccc(Cn2ccnc2CN2CCOC(Cn3cccn3)C2)cc1` (configuration not stated), the “Percent Effect” value turned out to be 5.197%.

As to `O=C(NCc1ccccc1)N1CCC(Oc2ncccc2Br)CC1`, the “Percent Effect” value was -0.9975%.

Turning to `CC(C)n1ccnc1CN1CCOC(CC2CCCCC2)C1` (configuration not stated), the “Percent Effect” value is 1.186%.

For `CCC(NC(=O)c1ccc(OC)nn1)c1nc(C(F)(F)F)cs1` (configuration not stated), the “Percent Effect” value was -7.754%.

Take `CC(C)c1noc(C(C)N2CCN(CCO)CC2)n1` (configuration not stated): the “Percent Effect” value was -1.52%.

As for `COCC(=O)N1CCC2(C1)c1ccccc1S(=O)(=O)N2C` (configuration not stated), the “Percent Effect” value came to 99.03%.

With `CN(C)C(=O)[C@H]1C[C@H]2OCC[C@H]2N(Cc2ccc(F)cc2)C1.O=C(O)C(F)(F)F`, the “Percent Effect” value was -2.638%.

As for `Cc1nc(C)c(C(=O)NCCNC(=O)c2ccc(F)cc2F)s1`, the “Percent Effect” value is listed as 5.73%.

With `CN1CCOCC12CCN(c1nncs1)CC2.O=C(O)C(F)(F)F.O=C(O)C(F)(F)F`, the “Percent Effect” value is on record as 6.857%.

In the case of `NCCn1nc(C2CCN(Cc3ccc(Cl)c(Cl)c3)C2)c2nccnc21` (configuration not stated), the “Percent Effect” value is recorded as 1.426%.

Consider `CCc1ccc(CN2CCC3(CC2)NC(=O)CC3c2ccncc2)o1.O=C(O)C(F)(F)F.O=C(O)C(F)(F)F` (configuration not stated), for which the “Percent Effect” value is reported as -16.11%.

Consider `CNC(=O)Cc1ccccc1NC(=O)NCc1ccc(SC)cc1`, for which the “Percent Effect” value is -2.376%.

For `COCC1c2c(cnn2CC2CC2)CCN1Cc1ccc(C)o1.O=C(O)C(F)(F)F.O=C(O)C(F)(F)F` (configuration not stated), the “Percent Effect” value is recorded as 107.5%.

`Cc1nnc(CN(C)C2CCN(c3cccc(-c4cscn4)c3)CC2)o1`: the “Percent Effect” value is reported as -15.24%.

Turning to `Cc1ccccc1-n1cc(-c2ccnc(N[C@@H](CO)C(C)C)n2)cn1`, the “Percent Effect” value was -0.1007%.

For the molecule `CC(C)CNC(=O)[C@H]1CCS(=O)(=O)[C@@H]2CN(Cc3cccc(Cl)c3)C[C@H]12.O=C(O)C(F)(F)F`, the “Percent Effect” value is reported as 11.74%.

`CCc1noc(CS(=O)(=O)Cc2nc(Cc3ccccc3)no2)n1`: the “Percent Effect” value is 6.103%.

As for `Cc1ccc(NC(=O)c2n[nH]c(-n3cnnc3)n2)cc1C`, the “Percent Effect” value is 9.368%.

With `COCCN1CCN(Cc2nc3c(s2)CCCC3)[C@H]2CS(=O)(=O)C[C@H]21`, the “Percent Effect” value is given as -3.056%.

Turning to `Cc1cc(C(F)(F)F)nc(CNC(=O)CCC2CCCCN2C)n1` (configuration not stated), the “Percent Effect” value was -1.594%.

For the molecule `Cc1cnn(CC2CCCCN2CCCS(N)(=O)=O)c1` (configuration not stated), the “Percent Effect” value was -7.264%.

Turning to `CSC1(CNC(=O)NCc2sccc2C)CCOCC1`, the “Percent Effect” value came to -11.79%.

Regarding `CCc1nnsc1C(=O)N(C)Cc1ccc(Br)o1`, the “Percent Effect” value is on record as 14.42%.

`CCCn1cc(C(=O)N2CCOC(c3nc(-c4cccs4)no3)C2)cn1` (configuration not stated): the “Percent Effect” value is 93.77%.

Regarding `CN(CCCc1nccn1C)C(=O)C1CCN(C(=O)C2CCC2)CC1`, the “Percent Effect” value is 9.591%.

`CN(C)S(=O)(=O)c1ccc(-c2nc(C#N)c(NC(C)(C)C)o2)o1.Cl`: the “Percent Effect” value is reported as 93%.

Consider `Cc1nnc(N2C[C@H](Oc3ccccn3)[C@H]3OCCC[C@H]32)s1.O=C(O)C(F)(F)F.O=C(O)C(F)(F)F`, for which the “Percent Effect” value is reported as -4.759%.

These data come from ChEMBL document CHEMBL3988442, “University of Dundee, Small-Polar-MMV Screening Library” (2021).
